In PubChem BioAssay (EPA / NIEHS) one finds outcome and AC50 data, which are given here for two compounds.

Molecules are shown by their SMILES. Several values for one entry are separate records, joined by “and”; a condition that tells them apart may be missing. Identical values can stand only once. Records with an inconclusive call do not appear. More than one record can exist for a structure, and the calls need not agree. Activity calls are given as the source filed them. The calls were made as follows: active = hit-call score of the fitted dose curve at least 0.9, where 1 is the maximum; inconclusive = response in the unintended direction; inactive = score below 0.9.

Experiment [1] concerns the target human Vascular Endothelial Growth Factor Receptor 2 (VEGFR2), KDR (gene 3791) (UniProt P35968). Description: NVS_ENZ_hVEGFR2: NovaScreen (NVS) Enzymatic Assay for human Vascular Endothelial Growth Factor Receptor 2 (VEGFR2) (AID 2283230). Summed up: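 Cell-free recombinant VEGFR2 kinase, fluorescent substrate with electrophoretic mobility-shift separation; read 1 h after dosing. Screened at 25 uM in duplicate, hits to concentration-response up to 50 uM; loss-of-signal versus DMSO.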

The target in experiment [2] is rat Catechol-O-Methyl Transferase (COMT), Comt (gene 24267) (UniProt P22734). Nature of the experiment: NVS_ENZ_rCOMT: NovaScreen (NVS) Enzymatic Assay for rat Catechol-O-Methyl Transferase (COMT) (AID 2283235). Summed up:
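Rat dorsal striatum extract served as COMT source; product quantified by HPLC/spectrophotometry, read at 0 h after dosing. Primary single-concentration screen at 25 uM, followed by concentration series to a 50 uM maximum.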

Chain of human Vascular Endothelial Growth Factor Receptor 2 (VEGFR2), KDR (gene 3791) (P35968 whole entry, looked up): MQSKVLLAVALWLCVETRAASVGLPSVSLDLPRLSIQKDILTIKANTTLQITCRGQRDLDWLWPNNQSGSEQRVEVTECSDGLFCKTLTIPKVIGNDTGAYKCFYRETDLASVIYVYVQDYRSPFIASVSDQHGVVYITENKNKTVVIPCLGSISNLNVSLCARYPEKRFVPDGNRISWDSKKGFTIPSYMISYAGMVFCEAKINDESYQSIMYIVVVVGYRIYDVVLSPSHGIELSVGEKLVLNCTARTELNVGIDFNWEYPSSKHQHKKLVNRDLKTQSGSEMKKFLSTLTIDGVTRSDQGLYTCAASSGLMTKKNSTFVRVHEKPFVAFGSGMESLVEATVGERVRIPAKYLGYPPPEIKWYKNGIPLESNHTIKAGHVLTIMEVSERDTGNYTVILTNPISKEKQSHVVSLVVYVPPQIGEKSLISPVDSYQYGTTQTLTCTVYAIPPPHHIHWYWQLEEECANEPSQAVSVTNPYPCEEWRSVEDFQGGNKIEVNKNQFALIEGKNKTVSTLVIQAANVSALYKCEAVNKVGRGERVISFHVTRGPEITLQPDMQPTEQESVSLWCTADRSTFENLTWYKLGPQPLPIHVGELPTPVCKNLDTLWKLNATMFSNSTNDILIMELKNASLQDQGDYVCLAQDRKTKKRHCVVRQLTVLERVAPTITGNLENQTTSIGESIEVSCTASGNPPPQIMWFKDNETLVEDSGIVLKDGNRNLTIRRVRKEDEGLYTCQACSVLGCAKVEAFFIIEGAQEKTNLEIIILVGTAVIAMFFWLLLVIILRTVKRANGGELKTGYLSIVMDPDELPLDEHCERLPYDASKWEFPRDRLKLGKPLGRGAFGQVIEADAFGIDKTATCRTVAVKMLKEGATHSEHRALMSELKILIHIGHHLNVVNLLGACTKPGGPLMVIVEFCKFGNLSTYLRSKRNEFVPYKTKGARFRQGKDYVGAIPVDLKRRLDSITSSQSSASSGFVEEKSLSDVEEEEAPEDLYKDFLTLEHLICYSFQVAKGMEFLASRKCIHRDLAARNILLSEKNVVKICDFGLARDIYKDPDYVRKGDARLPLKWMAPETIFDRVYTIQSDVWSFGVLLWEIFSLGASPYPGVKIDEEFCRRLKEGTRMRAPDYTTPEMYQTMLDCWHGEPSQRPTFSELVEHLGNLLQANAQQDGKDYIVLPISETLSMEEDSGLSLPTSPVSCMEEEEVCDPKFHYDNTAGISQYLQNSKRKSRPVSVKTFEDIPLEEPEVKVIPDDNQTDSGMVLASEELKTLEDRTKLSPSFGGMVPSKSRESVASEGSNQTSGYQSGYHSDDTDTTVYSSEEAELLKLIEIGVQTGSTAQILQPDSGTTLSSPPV
Chain of rat Catechol-O-Methyl Transferase (COMT), Comt (gene 24267) (P22734 whole entry, looked up): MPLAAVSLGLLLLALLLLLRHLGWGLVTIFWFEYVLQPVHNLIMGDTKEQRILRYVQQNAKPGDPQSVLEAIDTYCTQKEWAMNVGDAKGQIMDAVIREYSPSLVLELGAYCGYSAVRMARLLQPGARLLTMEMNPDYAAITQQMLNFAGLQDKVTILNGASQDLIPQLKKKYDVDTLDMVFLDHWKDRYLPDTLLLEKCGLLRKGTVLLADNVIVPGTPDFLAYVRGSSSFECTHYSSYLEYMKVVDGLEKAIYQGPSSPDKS

Consider `CC[C@H](C)[C@H]1O[C@]2(C=C[C@@H]1C)C[C@@H]1C[C@@H](C/C=C(\C)[C@@H](O[C@H]3C[C@H](OC)[C@@H](O[C@H]4C[C@H](OC)[C@@H](NC)[C@H](C)O4)[C@H](C)O3)[C@@H](C)/C=C/C=C3\CO[C@@H]4[C@H](O)C(C)=C[C@@H](C(=O)O1)[C@]34O)O2`, for which the compound was called inactive in experiment [1].

Take `CN(C)[C@@H]1C(=O)C(C(N)=O)=C(O)[C@@]2(O)C(=O)C3=C(O)c4c(O)cccc4[C@@](C)(O)[C@H]3[C@H](O)[C@@H]12`: in experiment [1], the AC50 was 12.3 µM (active) and 18.2 µM (active); the call was inactive. In experiment [2], the AC50 was 3.33 µM (active) and 1.72 µM (active).
